Rab9 promoter act: activates the Rab9 promoter; hit rate 2.8% among 320,000; AID 485297; Huh7 Rab9 promoter-luciferase reporter, luminescence, 24 h; Potency, µM (top dose mostly 9.22 µM), for inactives: top-dose activation, negative = inhibition, actives largely listed as activators; further: % of control where 0% means no effect; nearly all actives have a fitted effect of over 60% in size
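Huh7 cells stably carrying a Rab9 promoter-luciferase reporter, 1500 cells per well in OP-MEM I with 10% FBS, treated with compound 24 hours at 37C. Luciferase activity read by luminescence after 10 minutes with Amplite reagent.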
ELG1 genotoxic: induces genotoxicity in HEK293T cells with luciferase-tagged ELG1; HEK293T ELG1-luciferase reporter, luminescence, 16 h; AID 504466; Potency, µM (titrated, usually from 46 µM), without a hit: top-dose activity change, positive = activation, most hits filed as activators; hit rate 1.3% among 330,000; further: % of control where 0% means no effect; nearly all actives have a fitted effect of over 60% in size
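HEK293T cells expressing luciferase-tagged ELG1 were treated with compound or DMSO for 16 hr at 37°C. Luciferase activity was then read after 30 min with ONE-Glo at room temperature; rising signal flags genetic stress.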
SMN2 splice enh: enhancers of SMN2 splice variant expression | HEK293 SMN2-luciferase splicing reporter, luminescence, 30-36 h | Potency, µM (top dose mostly 46.1 µM), for the others: top-dose activity change, positive = activation, most hits filed as activators | hit rate 2.8% among 210,000 | AID 1458; further: % of control where 0% means no effect; nearly all actives have a fitted effect of over 55% in size
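qHTS luciferase splicing reporter: luminescence rises when SMN2 exon 7 is included in transfected HEK293 cells. Compound exposure lasted 30-36 h at 37C, with 4.5 mM final sodium butyrate as control, followed by a ONE-Glo read.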
FLuc counter: firefly luciferase modulation, counter-screen for miR-21 project; P08659; purified FLuc, Km substrates, luminescence inhibition; Potency, µM (series often up to 57.5 µM), without a hit: at the top dose activity change, negative = inhibition, actives largely listed as inhibitors; hit rate 6.9% among 360,000;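 further: plate controls were vehicle for no effect and reference inhibitor for full effect; nearly all actives have a fitted effect of over 55% in size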
Target sequence (P08659 whole entry, looked up): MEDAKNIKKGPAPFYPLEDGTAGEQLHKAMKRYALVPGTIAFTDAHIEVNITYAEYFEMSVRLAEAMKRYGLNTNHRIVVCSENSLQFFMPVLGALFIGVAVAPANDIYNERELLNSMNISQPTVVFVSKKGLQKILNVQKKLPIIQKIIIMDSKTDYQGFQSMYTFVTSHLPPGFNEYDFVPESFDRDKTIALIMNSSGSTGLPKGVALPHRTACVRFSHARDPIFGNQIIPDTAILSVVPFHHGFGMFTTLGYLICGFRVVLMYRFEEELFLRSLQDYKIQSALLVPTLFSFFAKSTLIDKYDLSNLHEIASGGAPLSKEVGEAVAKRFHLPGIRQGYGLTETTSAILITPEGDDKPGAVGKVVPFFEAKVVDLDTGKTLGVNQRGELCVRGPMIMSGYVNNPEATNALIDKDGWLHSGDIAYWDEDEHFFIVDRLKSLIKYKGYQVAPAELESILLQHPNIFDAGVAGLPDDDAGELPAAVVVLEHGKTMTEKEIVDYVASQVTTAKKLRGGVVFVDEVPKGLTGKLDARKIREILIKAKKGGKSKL
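Biochemical qHTS of compounds, final roughly 60 µM downward over six points, against 10 nM purified firefly luciferase using Km concentrations of substrates (10 uM D-luciferin, 10 uM ATP) in Tris acetate pH 7.5 buffer; luminescence output.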
NPC1 promoter act: NPC1 promoter activation. Potency, µM (titrated, usually from 9.22 µM), for inactives: at the top dose activation, actives largely listed as activators. Huh7 NPC1 promoter luciferase reporter, 24 h. hit rate 2.4% among 320,000; further: % of control where 0% means no effect; nearly all actives have a fitted effect of over 60% in size
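Stably transfected Huh7 (NPC1 promoter→luciferase), 1500 cells/well in Opti-MEM + 10% FBS, 2 h settle, then compound 24 h at 37 °C. Luminescence after 10 min with Amplite reagent.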
* marks the source's active call; other numbers are inactive results; ? = inconclusive; · = not tested or not shown; [ ] = dose if it differs, or a comment. Only some compounds are listed: those with a hit (about 7.4% of all), similar ones and a draw of the others. The call rests on the fitted dose curve; in most records, active means well fitted curve in the direction sought with a large enough effect; inconclusive means small, poorly fitted or top-dose-only effect, or another doubt; inactive means no such curve, though single readings can be large; an effect the other way counts as inactive or inconclusive. Potency means the concentration at half of the fitted maximal effect.

SMILES | Rab9 promoter act | ELG1 genotoxic | SMN2 splice enh | FLuc counter | NPC1 promoter act
COc1ccc(-c2cc(C(=O)Nc3ccc(C(N)=O)cc3)c3ccccc3n2)cc1OC | 25% | -1% | ? | 3.4µM* | 10%
Cc1cccc(OCC(=O)Nc2cccc(-c3nc4ccccc4s3)c2)c1 | · | · | 3.2µM* | 6µM* | ·
Clc1ccc(-c2cc(-c3ccccc3)on2)cc1 | 1.3µM* | ? | · | 0.85µM* | 1.4µM*
O=C(Oc1ccccc1/C=C\C(=O)c1cc2ccccc2o1)c1cccc(F)c1 | ? | ? | -106% | 8.5µM* | 23%
Cc1nn(-c2ccccc2)c(C)c1NC(=O)COc1cc(F)ccc1[N+](=O)[O-] | · | -6% | · | · | ·
COc1ccc(-c2csc(C3=C(O)CN(C(C)C)C3=N)n2)cc1OC | 4% | ? | 7% | 11µM* | -3%
O=C(CSc1nc(-c2ccccc2)[nH]c1-c1ccccc1)Nc1ccc2c(c1)OCCO2 | · | · | -2% | 9.5µM* | ·
Cc1ccc(S(=O)(=O)NCCC(=O)N2CCOCC2)cc1C | -6% | -4% | · | 1% | -8%
COc1cccc(/C=N/N2CCN(c3ccccc3OC)CC2)c1 | 3.2µM* | 16µM* | 13µM* | 12µM* | ?
Cc1ccc(-n2cc(CN3CCC(O)(c4ccccn4)CC3)c(-c3ccc(F)cc3)n2)cc1 | -21% | -6% | · | 17µM* | -4%
Cc1cccc2c1Oc1ccccc1[C@@H]2NC(=O)c1ccc([N+](=O)[O-])cc1 | · | · | -3%[9.22 µM] | · | ·
Cc1c(N=Cc2nc3ccccc3[nH]2)c(=O)n(-c2ccccc2)n1C | 8% | 0% | -35% | 13µM* | 14%
CCc1ccc(NC(=O)CSc2ccc3nc(-c4ccc(OC)cc4)cn3n2)cc1 | · | · | · | 2.7µM* | ·
COc1ccc(OC)c(N(CC(=O)NCC2CCCO2)S(=O)(=O)c2ccccc2)c1 (centres undefined) | 0% | 0% | · | -1% | 4%
COc1cccc(CNC(=O)C(Cc2ccccc2)NS(=O)(=O)c2ccc3c(c2)oc(=O)n3C)c1 (centres undefined) | · | · | -5% | 0% | ·
O=C(CSc1ncc(-c2ccc(F)cc2)[nH]1)N1CCCCC1 | ? | ? | 11µM* | ? | 28%
COC(=O)C1=C(C)NC(=O)/C1=C\c1cc(C)n(-c2ccccc2)c1C | ? | 1% | 152% | 11µM* | 20%
Cc1ccc(C)c(CNC(=O)Nc2ccccc2)c1 | ? | ? | · | 13µM* | ?
Cc1ccc(-c2cc(C(=O)NCc3ccccn3)c3ccccc3n2)cc1C | 23% | -4% | 13µM* | 1.5µM* | 19%
COCCCN1C(=O)c2ccc(C(=O)NCCc3ccccc3)cc2C1=O | ? | ? | · | 6µM* | 29%
O=C(NC(=S)N1CCCc2ccccc21)c1ccc(Cl)cc1 | 26% | 16% | ? | 6.7µM* | 15%
CC(=O)SCC(=O)N=c1sc2cc(F)ccc2n1C | · | · | -19% | ? | ·
COc1ccc(C(=O)C[n+]2ccc3ccccc3c2C)cc1 | 1µM* | 1% | · | -17% | ?
Cc1cc(CNC(=O)c2cc(-c3ccccc3)nc3ccccc23)nn1C | -10% | -12% | 6% | ? | 0%
Cc1cccc(C(=O)Nc2nc3c(s2)CCCC3)c1 | · | · | · | 1.3µM* | ·
SMILES | Rab9 promoter act | ELG1 genotoxic | SMN2 splice enh | FLuc counter | NPC1 promoter act
Cc1ccc(N(CC(=O)Nc2ccccc2-c2ccccc2)S(=O)(=O)c2ccccc2)c(C)c1 | 2% | 4% | -18% | 0% | -3%
COc1ccc2oc(C(=O)OCC(=O)NCC3CCCO3)c(C)c2c1 (centres undefined) | -1% | 17% | · | ? | -1%
CN(C)c1ccc(/C=N/NC(=O)c2ccc3c(c2)OCO3)cc1 | ? | ? | · | 8.5µM* | ?
O=C(CN1CCSC1=NCc1ccccc1)c1ccc(Cl)cc1 | -9% | -2% | ? | 2% | -3%
O=C(CSCc1ccccc1F)NCc1ccccc1 | ? | ? | ? | 24µM* | ?
O=C(O)c1cc(S(=O)(=O)NCCOc2ccccc2)ccc1Cl | · | -2% | · | · | ·
O=C(O)COc1ccc(/C=N/NC(=O)c2cn(-c3ccccc3)nc2-c2ccccc2)cc1 | -1% | 3% | · | 4.8µM* | 0%
COc1cccc(CNC(=O)c2ccc(C3SCCS3)cc2)c1 | 6% | 17% | · | 17µM* | 4%
CCN(C(=O)c1cccn(Cc2ccccc2C)c1=O)c1ccccc1 | · | · | · | 4% | ·
Nc1cccn2c(-c3ccc(Cl)c(Cl)c3)cnc12 | 3.2µM* | ? | 3.5µM* | 3µM* | ?
CCCC(=O)Nc1ccc(C(=O)n2nnc3ccccc32)cc1 | -4% | 0% | 7% | -1% | -4%
O=C(CSc1ncc(S(=O)(=O)c2ccc(Br)cc2)c(=O)[nH]1)NCc1ccc(Cl)cc1 | · | · | 5% | 8.5µM* | ·
COc1cc(NC(=O)c2ccccc2)cc(OC)c1 | ? | ? | ? | 19µM* | 6.3µM*
COc1cccc(/C=C/C(=O)c2ccc3c(c2)OCO3)c1OC | 27% | ? | · | 0.95µM* | 20%
CCCCNc1sc(S(=O)(=O)CCC)nc1S(=O)(=O)c1ccc(C)cc1 | · | · | -7% | -3% | ·
O=C(N/N=C/c1ccoc1)c1ccccc1F | 18% | ? | · | ? | 19%
CC(C)(C)NC(=O)CN(C(=O)CCC(=O)Nc1nccs1)c1ccc2c(c1)OCCO2 | -1% | -1% | · | 0% | 0%
O=C(c1ccncc1)N1CCC2(CCCN(c3ccccn3)C2)CC1 | · | · | -25% | · | ·
Cc1cccc(CC2CC(=O)N(c3nc4ccccc4s3)C2=O)c1 (centres undefined) | -2% | -5% | 6% | ? | 0%
CCOC(=O)[C@@H]1[C@H]2COc3cc(OC)ccc3[C@H]2N2C(=O)N(c3cccc(F)c3)C(=O)[C@@]12C | · | -2% | · | · | ·
COc1ccc(Nc2nc3ccccc3n2C)cc1 | 3.2µM* | 25% | · | 15µM* | 2.5µM*
CCOc1ccc(N=C(C)C2=C(O)c3ccccc3C2=O)cc1 | 1.3µM* | ? | · | 1.3µM* | 0.79µM*
O=C(Nn1c(O)c(C=C2N=c3ccccc3=N2)sc1=S)c1ccccc1Cl | -1% | -1% | -3% | 15µM* | -1%
O=[N+]([O-])c1cccc(-c2nnc3ccccn23)c1 | -1% | -2% | · | 5% | -10%
COc1ccc(N2CCN(C(=O)c3cccn3-c3nnc(N4CCCC4)s3)CC2)cc1 | · | · | · | -11% | ·
SMILES | Rab9 promoter act | ELG1 genotoxic | SMN2 splice enh | FLuc counter | NPC1 promoter act
Cc1cc(OCC(=O)Nc2ccncc2)ccc1Cl | -4% | -2% | · | ? | 1%
CC1CCC2(CC1)NC(=O)N(CC(=O)Nc1ccc3c(c1)OCCCO3)C2=O (centres undefined) | -6% | -2% | · | 1% | 0%
Cc1cccc(NC(=O)C2C3C=CC(O3)C2C(=O)O)c1 (centres undefined) | 1% | -7% | · | -2% | -1%
CN(C)c1ccc(-c2nnc(-c3cccs3)o2)cc1 | 0.32µM* | ? | 2.2µM* | 0.76µM* | 0.5µM*
O=C(NC(=S)N1CCCCC1CO)c1cc(Br)ccc1Cl (centres undefined) | -5% | 4% | · | 6% | 1%
CCc1nonc1NC(=O)c1oc2ccc(C)cc2c1C | ? | ? | 21% | ? | ?
